Among the data in PubChem BioAssay AID651953 (The Scripps Research Institute Molecular Screening Center, 2012) are activation values, retold here.

About 430 (18%) of roughly 2,400 compounds were called active. No stated cut-off is given here; in the data, active means activation above about 12%; inactive means the rest. A selection follows.

This assay is described as follows: nonspecific calcium signal increase, Ga16 cells – cell-based, fluorescence, counter-screen for TAAR1 antagonist project (AID 651953).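 Further: 0% = vehicle wells and 100% = saturating stimulus response.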 Conditions: Ga16-expressing cells, agonist counterscreen, at 3 µM, hits give high values.
Regarding `Cc1ccccc1NC(=O)Cc1nc(COC(=O)C(C)(C)Oc2ccc(Cl)cc2)cs1`, the activation was 7.78% (inactive). Regarding `COC(=O)Cc1nnn2c1[C@H](C)[C@H](c1ccccc1[N+](=O)[O-])OCC2`, the activation is -1.09% (inactive). With `CCc1ccc2c(c1)NC(=O)C2(C)Cc1ccc(OC(F)(F)F)cc1` (centres undefined), the activation was 14.4% (active). The same measure for `COc1ccc(CC(=O)Nc2c(C(N)=O)oc3ccccc23)cc1`: 6.51% (inactive); for `Cc1ccc(-n2c(C)cc(/C=N\NC(=O)CC(=O)NC(C)C)c2C)cc1`: 8.51% (inactive). With `CC/C(=N/Nc1ccccc1)c1cnnc(SC)n1` the figure was -1.08% (inactive).

`CCNS(=O)(=O)c1ccc(CCC(=O)N2CCN(c3cc(Cl)ccc3C)CC2)cc1`: the activation was 11.5% (active). The same measure for `COc1ccc(Cl)cc1NC(=O)CCS(=O)(=O)c1cc2c(cc1C)NC(=O)CO2`: 8.26% (inactive); for `COc1cc(OC)cc(C(=O)OCC(=O)Nc2sccc2C(N)=O)c1`: 13.5% (active); for `Cc1cccc(C)c1NC(=O)CNC(=O)C1CCCC1`: 2.04% (inactive). The same measure for `O=C(Nc1ccccc1-c1nnn(CC(=O)N2CCN(c3ccccc3)CC2)n1)c1cccs1`: 8.25% (inactive). The same measure for `CCOc1cc(/C=N/NC(=O)c2cc(-c3ccccc3)nc3ccccc23)ccc1O`: 7.59% (inactive).

`CCOC(=O)C1=C(NC(=S)NC(=O)c2ccccc2)c2ccccc2CC1(C)C`: the activation is 11.8% (active). With `Cn1c(C(=O)NCCc2ccsc2)cc2c(=O)n(C)c3ccccc3c21` the figure was 6.98% (inactive); with `COc1ccc(C(=O)Nc2ccccc2C(=O)N/N=C/c2ccc(O)c(OC)c2)cc1`, 7.09% (inactive); with `CCN=C1SC(CC(=O)Nc2ccc(C)cc2)C(=O)N1CC` (centres undefined), 9.6% (inactive).

For `CC(C)N(Cc1ccccc1)C(=O)COC(=O)c1ccccc1SCC(=O)N1CCCC1`, the activation is 8.17% (inactive). The same measure for `CSc1nc(-c2ccccc2)nc(C(Cl)Cl)n1`: 2.33% (inactive); for `C/C(=N\Nc1ncc(Cl)cc1Cl)c1ccc(S(=O)(=O)NCc2ccco2)cc1`: 0.19% (inactive); for `COc1ccc(-c2cc(C(=O)N(C)Cc3ccc(OC)c(OC)c3OC)c3ccccc3n2)cc1OC`: 7.43% (inactive). The same measure for `COc1ccc(-c2cc(C(=O)Nc3ccccc3O)c3ccccc3n2)cc1`: 10.9% (inactive). The same measure for `COc1ccc(S(=O)(=O)N2CCCC(C(=O)Nc3ccc(NC(=O)c4ccccn4)cc3)C2)cc1` (centres undefined): 9.11% (inactive); for `COc1ccc(CN(C)C(=O)c2cc(-c3ccc(C)cc3C)nc3ccccc23)c(OC)c1OC`: 11.6% (active); for `COc1ccc(NC(=O)c2cc(-c3ccc(C)o3)nc3ccccc23)cc1`: 8.64% (inactive). In the case of `CSCCC(NC(=O)COc1ccccc1)C(=O)OCC(=O)c1cc2ccccc2o1` (centres undefined), the activation was 7.36% (inactive). With `Cc1ccccc1OCC(=O)Nc1ccc(N2CCN(C(=O)C(C)C)CC2)c(Cl)c1` the figure was 11.8% (active). `O=C(N/N=C/c1ccc(Cl)c(Cl)c1)c1ccc2nc[nH]c2c1`: the activation is 7.7% (inactive).

Take `COc1cc2ccccc2cc1C(=O)Nc1ccc(NC(=O)c2cccs2)cc1`: the activation is 7.21% (inactive).

For `C=CCn1c(SCc2cccc(F)c2)nc2cc(C(=O)N3CCC(C(N)=O)CC3)ccc2c1=O`, the activation was 10.2% (inactive). With `CC(=O)n1cc([C@H]2C=C(C(=O)N3CCOCC3)O[C@@H](OCc3ccc(CO)cc3)C2)c2ccccc21` the figure was 8.38% (inactive). Turning to `O=C(NCCN1C(=O)S/C(=C\c2cccnc2)C1=O)c1ccc(S(=O)(=O)N2CCCC2)cc1`, the activation was 2.99% (inactive). With `COC(=O)c1sccc1NC(=O)c1cc(OC)c(OC)c(OC)c1` the figure was 5.58% (inactive); with `N#Cc1cccc(NC(=O)COC(=O)c2ccccc2C(=O)c2ccc(Cl)c([N+](=O)[O-])c2)c1`, 10.4% (inactive). The same measure for `O=C(O)c1ccc(NC(=O)c2cn(-c3ccccc3)nc2-c2ccc(Cl)cc2)cc1`: 3.12% (inactive).

For the molecule `Cc1ccc(C)c(N2CCN(C(=O)CCCCCn3c(=S)[nH]c4ccc(N5CCOCC5)cc4c3=O)CC2)c1`, the activation is 8.79% (inactive). The same measure for `O=C(OCC(=O)N(CCc1ccccc1)Cc1ccccc1)c1ccccc1[N+](=O)[O-]`: 9.58% (inactive); for `CCN1CCc2c(C#N)c(NCc3ccccc3)nc(NCCO)c2C1`: 4.39% (inactive); for `COc1ccc(S(=O)(=O)N(CC(=O)NCc2ccco2)c2ccc(F)cc2)cc1`: 7.35% (inactive). The same measure for `COc1ccc(-c2cc(C(=O)N(C)Cc3ccccc3)c3ccccc3n2)cc1`: 4.97% (inactive). With `Oc1ccc(/C=N/Nc2nc(-c3ccccc3F)nc3ccccc23)c(O)c1`, the activation is 11.9% (active). On to `O=C(NCC1CCCO1)c1cc2c([nH]c3ccccc32)c(-c2ccc(F)cc2)n1` (centres undefined), for which the activation was 6.43% (inactive). For `NNC(=O)CNC(c1ccccc1)c1cc(Cl)ccc1NC(=O)c1ccccc1` (centres undefined), the activation was 9.38% (inactive). With `CCCCNc1c(-c2cccc(Sc3ccc(OC)cc3)c2)nc2ccccn12`, the activation is 6.41% (inactive).

As to `O=C(CCc1ccccc1)Nc1cccc(-c2nnc(-c3ccco3)o2)c1`, the activation was 11% (inactive). Consider `Cc1ccc(NC(=O)c2ccc(CSc3ncnc4nc[nH]c34)cc2)c(C)c1`, for which the activation is 7.81% (inactive). With `COc1ccc(C(=O)Nc2cccc(NC(=O)c3ccc(OC)cc3OC)n2)c(OC)c1` the figure was 8.74% (inactive); with `CNC(=O)c1ccsc1NC(=O)c1ccc(S(=O)(=O)N2CCc3ccccc32)cc1`, 9.94% (inactive). Regarding `O=C(NCCN1CCOCC1)c1ccccc1N1C(=O)[C@@H]2Cc3c([nH]c4ccccc34)C(c3cccc(Cl)c3)N2C1=O` (some centres undefined), the activation is 6.37% (inactive). Consider `Cc1cccc(NC(=O)c2ccc(COc3ccccc3[N+](=O)[O-])o2)n1`, for which the activation was 4.04% (inactive). The same measure for `CC(=O)OCCN(CCCn1c(-c2ccncc2)nc2ccccc21)c1nc(-c2ccc(C)cc2)cs1`: 12.8% (active); for `Cc1nn(-c2ccccc2)c(C)c1NC(=O)COC(=O)c1cc(Cl)ccc1O`: 11.4% (inactive); for `Cc1cc(C(C)(C)C)oc1C(=O)N(CC(=O)NC1CCCC1)Cc1ccc(Cl)cc1`: 13.9% (active). The same measure for `Cc1cc(Br)ccc1NC(=O)c1cnc(N2CCN(c3ccccn3)CC2)c2ccccc12`: 7.37% (inactive). With `Cc1ccc2cccc(OCCCOc3ccccc3CO)c2n1` the figure was 7.98% (inactive); with `CC(=O)c1ccccc1OCc1ccc(C(=O)c2ccccc2)cc1`, 6.62% (inactive); with `CSC(=S)N/N=C/c1c[nH]c2ccccc12`, 6.16% (inactive).

Turning to `CC(C)(C)OC(=O)NCCCCCNC(=O)c1nc[nH]c1C(=O)NCc1ccccc1`, the activation was 7.75% (inactive). On to `COc1ccc(CCNC(=O)C(=O)NCC2OCCN2S(=O)(=O)c2ccc(OC)c(C)c2)cc1` (centres undefined), for which the activation was 7.62% (inactive). With `O=C(CN1CCCSc2ccccc21)N1CCN(S(=O)(=O)c2cccc(F)c2)CC1`, the activation was 8.97% (inactive). `Oc1ccccc1N1CCN(c2ncnc3sc(-c4ccccc4)cc23)CC1`: the activation is 6.72% (inactive).

Take `COc1ccc(-c2cc(C(=O)N(C)CC(=O)Nc3ccccc3Cl)c3ccccc3n2)cc1OC`: the activation is 7.25% (inactive). With `COc1ccc(NC(=O)C2CCCN(S(=O)(=O)c3cccc4cccnc34)C2)cc1OC` (centres undefined) the figure was 7.3% (inactive); with `COc1ccc(N(CC(=O)N/N=C/c2cccs2)S(=O)(=O)c2ccc(OC)c(OC)c2)cc1`, 8.47% (inactive); with `C=CCc1cc(S(=O)(=O)c2ccc(O)c(CC=C)c2)ccc1O`, 3.77% (inactive). As to `COc1ccc2[nH]c(=O)c(CN(Cc3cccnc3)S(=O)(=O)c3ccccc3F)cc2c1`, the activation is 9.12% (inactive). The same measure for `C=CCC[C@H](Cc1ccc(F)cc1)C(=O)OC[C@H](C)NC(=O)[C@H](CC=C)CC(=O)N(CCO)Cc1ccccc1`: 8.66% (inactive); for `CSc1ncnc2c1ncn2CC(=O)C1CCC2C3CCC4=CC(=O)CCC4(C)C3CCC12C` (centres undefined): 15.7% (active).

Take `CCOC(=O)C1C(c2ccc(OC)c(OC)c2)c2c([nH][nH]c2=O)CC1(C)O` (centres undefined): the activation is 3.55% (inactive).

As to `O=C(N/N=C/c1ccc(OC(=O)c2ccccc2Cl)cc1)c1ccc(O)cc1`, the activation was 8.92% (inactive). With `COc1ccc(C2=NOC(Cn3nc(C(=O)NCc4ccc5c(c4)OCO5)cc3-c3ccccc3)C2)cc1` (centres undefined) the figure was 7.98% (inactive).

For `COc1ccc(-c2nn(-c3ccccc3)cc2C(=O)Nc2nccs2)cc1OC`, the activation was 7.16% (inactive). Turning to `CN(c1ccccc1)S(=O)(=O)c1cc(C(=O)Nc2nc3ccccc3[nH]2)ccc1Cl`, the activation is 8.92% (inactive). In the case of `CCC(=O)Oc1cccc(C(=O)Nc2ccc(-c3nnc(-c4ccco4)o3)cc2)c1`, the activation is 4.99% (inactive). In the case of `COC(=O)[C@@]1(Sc2ccc(C)cc2)CC(=O)N(c2cccc(SC)c2)[C@@H]1c1ccccc1`, the activation is 7.65% (inactive). The same measure for `CCOc1ccc(NC(=O)N2CC=C(n3c(=O)[nH]c4ccccc43)CC2)cc1`: 8.85% (inactive); for `O=C(Nc1ccc(-c2nnc(-c3ccccc3)o2)cc1)c1ccc(Br)o1`: 1.44% (inactive).

`Cc1ccc(SCc2c(C(=O)N/N=C/c3cccnc3)nnn2-c2nonc2N)cc1`: the activation was 17.4% (active). On to `Cn1c2ccccc2c(=O)c2c(=O)n(Cc3ccco3)c(COc3ccccc3)nc21`, for which the activation is 11.7% (active). On to `OC(c1ccccc1)(c1ccccc1)C1CCN(CCCOc2ccc(-c3ccsc3)cc2)CC1`, for which the activation is 17.6% (active). The same measure for `Nc1nonc1-n1nnc(C(=O)N/N=C/c2c[nH]c3ccccc23)c1-c1ccccc1`: 6.4% (inactive). In the case of `Fc1ccc(/C=N/Nc2nc(-c3cccnc3)nc3ccccc23)cc1`, the activation was 5.53% (inactive). For `O=C1c2ccccc2C(=O)N1CCC#Cc1ccc2cc(C3(O)CCCCC3)oc(=O)c2c1`, the activation was 12.9% (active). The same measure for `Clc1ccc(Nc2ncnc3c2nnn3Cc2ccccc2)cc1`: 3.96% (inactive); for `Cc1onc(-c2c(F)cccc2Cl)c1C(=O)Nc1cccc(S(=O)(=O)N2CCCCC2)c1`: 9.53% (inactive).
